Source: PubChem BioAssay AID1476 (National Center for Advancing Translational Sciences (NCATS), 2009)
“And” between values parts separate entries of the source, which are not always exact repeats. Equal entries are not always repeated. In all, about 200,000 compounds went through this assay and about 4,500 (2.2%) were called active. Inconclusive results (about 12%) are left out. This is one part of a sample in which actives are shown more often than they occur. Values without a mark were called inactive. The call rests on the fitted dose curve; in most records, active means well fitted inhibition curve with a large enough effect; inconclusive means small, poorly fitted or top-dose-only effect, or effect the other way; inactive means flat fitted curve, though single readings scatter.

Target: Cruzipain (Trypanosoma cruzi) (UniProt P25779)
Sequence (P25779 123-467 limits assumed): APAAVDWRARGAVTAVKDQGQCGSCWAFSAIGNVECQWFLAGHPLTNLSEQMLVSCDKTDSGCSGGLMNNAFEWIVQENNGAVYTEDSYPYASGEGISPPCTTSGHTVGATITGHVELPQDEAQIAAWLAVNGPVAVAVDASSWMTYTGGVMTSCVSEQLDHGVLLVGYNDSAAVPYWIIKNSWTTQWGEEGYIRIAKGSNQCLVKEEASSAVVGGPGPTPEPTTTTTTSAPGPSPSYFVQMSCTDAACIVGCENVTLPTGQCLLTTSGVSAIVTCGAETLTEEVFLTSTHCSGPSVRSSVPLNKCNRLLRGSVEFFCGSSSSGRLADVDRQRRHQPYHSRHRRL
Assay: qHTS Assay for Promiscuous and Specific Inhibitors of Cruzain (without detergent); further: nearly all actives have a fitted effect of over 40% in size
Conditions: purified cruzain, Z-FR-AMC fluorescence, no detergent
Protocol: Cruzain is a cysteine protease from the tropical parasite Trypanosoma cruzi. Dual qHTS experiment was performed against the NCGC compound collection in order to 1) identify novel inhibitors of the enzyme and 2) profile the compound collection for promiscuous inhibitors operating via colloidal aggregation (by performing detergent-free and detergent-containing comparison screens). Cruzain was assayed by the use of fluorogenic coumarin-based substrate Z-FR-AMC: proteolytic cleavage releases AMC, whose fluorescence is measured at 360 nm excitation and 450 nm emission. Purified cruzain was supplied by the labs of Prof. James McKerrow and Brian Shoichet, UC San Francisco.
This assay had 0.00005% Triton X-100 concentration. See also releated assay "qHTS Assay for Promiscuous and Specific Inhibitors of Cruzain (with detergent)" with 0.01% Triton X-100.
See following references for additional details:
Assay Provider: Shoichet, Brian; University of California, San Fancisco
Screening Center PI: Austin, C.P.
Screening Center: NIH Chemical Genomics Center [NCGC]
Buffer: 100 mM Sodium Acetate, pH 5.5, 5 mM DTT, Triton X-100 concentration: 0.01%.
Buffer in columns 3 and 4 as negative control (no enzyme).
Substrate solution: 2 uM final concentration of Z-FR-AMC (catalog number I-1160, Bachem) dispensed throughout the plate.
Enzyme: 1.5 nM Cruzain final concentration in columns 1, 2, 5-48. Column 1 is neutral (100% activity). Column 2 contained titration of covalent inhibitor K11777, starting concentration 1 mM, then 1:2 dilution in duplicate).
Three uL of enzyme or buffer were dispensed to 1536-well Greiner black solid bottom plates. Compounds and controls (23 nL) were transferred via Kalypsys PinTool. The plates were incubated for 15 min at room temperature, and then 1 uL of substrate solution was added to start the reaction. The plates were immediately transferred to and read 4 times every 30 seconds for 2 min on ViewLux High-throughput CCD imager (Perkin-Elmer) using 360 nm excitation and 450 nm emission fluorescence protocol. The fluorescence intensity difference between the third and the first time points (time lapse of 60 seconds) was used to compute reaction progress.
Potency means the concentration at half of the fitted maximal effect.

| Structure (SMILES) | max response, negative = inhibition | Potency |
| --- | --- | --- |
| CCCn1c2ccccc2c2cnn(CC(=O)N3CCCC(C(=O)OCC)C3)c(=O)c21 (stereo not drawn) | -0.857% | – |
| Cc1ccccc1N1CCN(CCCOc2ccc3c(C)cc(=O)oc3c2)CC1 | -15.8% | – |
| Cc1nnc(SCC(=O)N2c3ccccc3C(C)(c3ccc(Cl)cc3)CC2(C)C)s1 (stereo not drawn) | -0.125% | – |
| CCCCCN1CC(O)=C(c2nc(-c3ccc(Cl)cc3)cs2)C1=N | – | 5.01 µM (active) |
| Cc1nc(Nc2ccc3c(c2)OCCO3)c2nnn(Cc3ccccc3Cl)c2n1 | -5.56% | – |
| c1ccc(Nc2nc(-c3ccncc3)cs2)nc1 | 2.93% | – |
| Cc1nc(-c2ccccc2)sc1C(=O)/C=C/c1ccccc1 | 3.75% | – |
| Cc1ccc(-n2ncc3c(N4CCC(C(N)=O)CC4)ncnc32)cc1 | 17.2% | – |
| COc1ccccc1-c1cc(C(F)(F)F)nc(S(=O)(=O)CCCC(=O)Nc2cc(C)ccc2O)n1 | -0.825% | – |
| O=C(O)Cc1ccc(-c2ccccc2)cc1 | -11.7% and 9.66% | – |
| Cc1c(Cl)cccc1NC(=O)C1CCCN(C(=O)c2cnn(-c3ccccc3)c2-n2cccc2)C1 (stereo not drawn) | 17.7% | – |
| O=C(CSc1nc2ccccc2[nH]1)c1cccs1 | -7.22% | – |
| Cc1nc2ccccc2cc1C(=O)N/N=C/c1ccc([N+](=O)[O-])cc1 | -1.64% | – |
| COc1ccc(-n2c(SCC(N)=O)nc3c(oc4ccccc43)c2=O)cc1 | -4.62% | – |
| Cc1ccc(S(=O)(=O)c2c(COC(=O)c3cccc(Cl)c3)c(-c3ccccc3)nn2C)cc1 | – | 25.1 µM (active) |
| O=[N+]([O-])c1ccc(N2CCN(S(=O)(=O)c3ccccc3)CC2)cc1N1CCc2ccccc2C1 | – | 7.94 µM (active) |
| CN(c1ccccc1)c1ccc(/C=c2\s/c(=C(/C#N)C(=O)C(C)(C)C)n(Cc3ccco3)c2=O)cc1 | – | 3.16 µM (active) |
| Cc1ccc(-c2nc(SCc3ccc(Br)cc3)n3[nH]c(=O)cc3n2)cc1 | -0.81% | – |
| CCOC(=O)c1c(C)n(S(=O)(=O)c2ccc(C)cc2C)c2ccc(NS(=O)(=O)c3ccc(C)cc3C)cc12 | – | 1.58 µM (active) |
| Cc1ccccc1NC(=O)Cn1c(=O)n(CCc2ccccc2)c(=O)c2ccccc21 | -10.6% | – |
| Cc1ccc2c(c1)N(C(=O)Nc1ccc(Br)cc1F)CCO2 | 5.17% | – |
| O=C(NC(=S)Nc1cc(C(F)(F)F)ccc1N1CCOCC1)c1ccc(-c2cccc(Cl)c2)o1 | – | 10 µM (active) |

| Structure (SMILES) | max response, negative = inhibition | Potency |
| --- | --- | --- |
| O=C(CN1CCN(c2ccc(Cl)cc2)CC1)N1CCCC1 | -5.28% | – |
| Cc1ccc(-c2nn(CCC(=O)Nc3ccc(Cl)c(Cl)c3)c(=O)c3ccccc23)cc1 | -2.75% | – |
| COc1ccccc1NC(=O)c1oc2ccccc2c1NC(=O)C(C)C | -10.9% | – |
| S=c1nccc(-c2cc(Cl)sc2Cl)[nH]1 | – | 12.6 µM (active) |
| Cc1cccc(CSc2nc3ccncc3n2Cc2ccc(C(=O)O)cc2)c1 | -13.3% | – |
| CCN(c1ccc(Cl)cc1)S(=O)(=O)c1nnc(NC(=O)c2ccco2)s1 | 3.14% | – |
| COc1ccc(NC(=O)Cn2nnc(C(=O)NCCc3ccc(OC)c(OC)c3)c2N)cc1 | 28.4% | – |
| CCOc1ccc(NC(=O)CSc2nc3ccccc3c(=O)n2Cc2cccs2)cc1 | -21.1% | – |
| CCCOC(=O)c1c(NC(=O)c2cnn3c2NC(c2ccccc2)CC3C(F)(F)F)sc2c1CCCC2 (stereo not drawn) | – | 5.01 µM (active) |
| COc1cccc(C(=O)c2cc3ccc(O)cc3oc2=O)c1 | -3.19% | – |
| Cc1ccc(NC(=S)NC2CCCC2)cc1 | -5.53% | – |
| O=C(CCC(=O)N1CC2CCCN2c2ccccc21)NCc1ccccc1Cl (stereo not drawn) | -16.5% | – |
| COc1cc(NC(=O)Cn2c(=O)n(Cc3ccco3)c(=O)c3oc4ccccc4c32)cc(OC)c1 | -21.5% | – |
| O=C(/C=C/c1ccccc1)Nc1nnc(SCC(=O)c2ccc3ccccc3c2)s1 | – | 6.31 µM (active) |
| Cc1ccc(S(=O)(=O)N2CCC(Oc3ccc(-n4cnnn4)cc3)CC2)cc1 | 8.75% | – |
| COc1ccc(C(=O)Nc2ncc3c(n2)-c2ccccc2CC3)cc1 | -8% | – |
| Cc1ccc(CNC(=O)c2c(O)nc3c(C)cccn3c2=O)cc1 | -9.77% | – |
| COC(=O)c1cnc(N2CCN(c3ccccc3OC)CC2)c2ccccc12 | 5.66% | – |
| CCCCCn1c(=O)[nH]c2cc(C(=O)NCCN(C)CCCC)ccc2c1=O | 2.28% | – |
| Cc1ccc2oc(=O)c3cnn(CC(=O)N4CCN(c5cccc(Cl)c5)CC4)c3c2c1 | -11.7% | – |
| CCCCN1CC(c2nc3ccccc3n2CCCCOc2ccc(C)cc2C)CC1=O (stereo not drawn) | 1.93% | – |
